Laboratory results from PubChem BioAssay.
Activity calls are given as the source filed them. Unless noted, the rule behind the calls is not given here.

Assays:
[1] = A549 cell viability effects, profiling panel, calcein-AM fluorescence, 48 h, basal (AID 1162); conditions: higher = more signal; note: test concentration not given here
[2] = adipocyte viability effects, profiling panel, cell-based, 3T3-L1 adipocytes, calcein-AM fluorescence, 48 h, basal (AID 1163); conditions: 3T3-L1 adipocytes viability, higher = more signal; note: test concentration not given here
[3] = HepG2 cell viability effects, profiling panel, calcein-AM fluorescence, 48 h, basal (AID 1164); conditions: higher = more signal; note: test concentration not given here
[4] = MM1S cell viability effects, profiling panel, calcein-AM fluorescence, 48 h, basal (AID 1165); conditions: higher = more signal;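 note: viability of MM1S multiple myeloma cells under basal unstimulated conditions; test concentration not given here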
[5] = basal RPMI8226 viability, no added stimulus, profiling panel, cell-based, calcein-AM fluorescence, 48 h, PK04 Diversity Set (AID 1166); conditions: RPMI8226 myeloma viability, higher = more signal;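 note: cells grown under basal conditions without added stimulus; test concentration not given here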
[6] = basal HepG2 mitochondrial membrane potential changes, profiling panel, cell-based, JC-1 fluorescence, 24 h, 100 nL compound (AID 1167); conditions: higher = more signal; note: test concentration not given here
[7] = basal 3T3-L1 adipocyte mitochondrial potential changes, profiling panel, cell-based, JC-1 fluorescence, 3T3-L1 adipocytes, 24 h, 100 nL compound (AID 1168); conditions: JC-1 mitochondrial fluorescence, higher = more signal, called active from +8 up or from −8 down; note: test concentration not given here
[8] = basal RPMI8226 mitochondrial membrane potential changes, profiling panel, cell-based, JC-1 fluorescence, 24 h, 100 nL compound (AID 1169); conditions: RPMI8226 myeloma, JC-1 mitochondrial potential fluorescence, higher = more signal; note: test concentration not given here
[9] = basal MM1S mitochondrial membrane potential changes, profiling panel, cell-based, JC-1 fluorescence, 24 h, 100 nL compound (AID 1170); conditions: higher = more signal; note: test concentration not given here
[10] = A549 lung cancer cell viability effects, profiling panel, resazurin fluorescence, 24 h, PK04 Diversity Set (AID 1171); conditions: higher = more signal, called active from +8 up or from −8 down; note: test concentration not given here
[11] = HepG2 liver cancer cell viability effects, profiling panel, resazurin fluorescence, 24 h, PK04 Diversity Set (AID 1172); conditions: higher = more signal; note: test concentration not given here
[12] = basal S. cerevisiae growth modulation, no modifier, primary screen, OD600, strain BY4716, 24 h, basal condition (AID 1173); conditions: OD600, 24 h, higher = more signal, called active from +8 up or from −8 down
[13] = MM1S myeloma cell viability, profiling panel, resazurin fluorescence, basal, 24 h, PK04 Diversity Set (AID 1174); conditions: higher = more signal, called active from +8 up or from −8 down;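 note: MM1S multiple myeloma cell line; test concentration not given here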
[14] = molecular target: Dihydroorotate dehydrogenase (quinone), mitochondrial (Plasmodium falciparum (isolate 3D7)) (UniProt Q08210); experiment: PfDHODH enzyme inhibitors, primary screen, biochemical, C-terminal His tag, absorbance 600 nm (AID 1175); conditions: DCIP absorbance 600 nm, higher = more signal, called active from +8 up or from −8 down;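 note: recombinant parasite enzyme with a five histidine tag at its C terminus; test concentration not given here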
Sequence of Dihydroorotate dehydrogenase (quinone), mitochondrial (Plasmodium falciparum (isolate 3D7)) (Q08210 whole entry, looked up): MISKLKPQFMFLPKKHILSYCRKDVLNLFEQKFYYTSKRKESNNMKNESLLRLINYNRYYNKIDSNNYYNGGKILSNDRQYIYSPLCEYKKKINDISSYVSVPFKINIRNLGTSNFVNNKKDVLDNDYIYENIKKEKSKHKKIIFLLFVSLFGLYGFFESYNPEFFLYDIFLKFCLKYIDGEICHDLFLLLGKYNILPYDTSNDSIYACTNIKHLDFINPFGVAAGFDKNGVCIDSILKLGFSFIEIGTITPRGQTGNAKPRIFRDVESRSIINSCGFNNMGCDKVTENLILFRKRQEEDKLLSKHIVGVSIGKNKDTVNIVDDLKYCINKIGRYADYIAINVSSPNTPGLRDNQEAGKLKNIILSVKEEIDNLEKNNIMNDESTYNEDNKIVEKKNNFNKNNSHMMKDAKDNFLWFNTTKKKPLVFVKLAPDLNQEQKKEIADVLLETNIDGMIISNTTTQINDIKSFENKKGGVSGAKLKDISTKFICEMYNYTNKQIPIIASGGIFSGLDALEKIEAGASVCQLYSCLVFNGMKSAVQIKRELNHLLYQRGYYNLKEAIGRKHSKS

[15] = P. aeruginosa biofilm formation inhibitors, primary screen, strain PAO1, LB-PBS medium, absorbance 600 nm (AID 1176); note: test concentration not given here; conditions: P. aeruginosa PAO1 growth/biofilm, A600, 12 h; higher = more signal
[16] = S. cerevisiae RM11-1a growth modifiers, primary screen, strain RM11-1a, OD600, basal, 24 h (AID 1177); conditions: OD600, 24 h, higher = more signal, called active from +8 up or from −8 down;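 note: cultures grown under basal conditions with no added stressor; test concentration not given here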
[17] = E. coli acrAB mutant growth effects, primary screen, E. coli filamentation inducers, strain DRC39, OD650, 24 h (AID 1178); conditions: higher = more signal, called active from +8 up or from −8 down;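 note: growth measured as culture turbidity by optical density at 650 nm; test concentration not given here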
[18] = E. coli acrAB mutant growth effects, primary screen, E. coli filamentation inducers, strain DRC39, OD650, 48 h (AID 1179);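 note: screen aims at cell division blockers that make cells filament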; conditions: E. coli DRC39 delta-acrAB growth, higher = more signal, called active from +8 up or from −8 down
[19] = RPMI8226 myeloma cell viability, profiling panel, resazurin fluorescence, basal, 24 h, PK04 Diversity Set (AID 1180); conditions: higher = more signal;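 note: RPMI8826 multiple myeloma cell line at 5000 cells per well; test concentration not given here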
[20] = molecular target: E3 ubiquitin-protein ligase XIAP (Homo sapiens) (UniProt P98170); experiment: XIAP binders, primary screen, biophysical, small-molecule microarray, fluorescence 635 nm (AID 1181); conditions: small-molecule microarray binding, higher = more signal;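 note: score merges 667 nm emission and signal to noise over triplicate slides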
Sequence of E3 ubiquitin-protein ligase XIAP (Homo sapiens) (P98170 whole entry, looked up): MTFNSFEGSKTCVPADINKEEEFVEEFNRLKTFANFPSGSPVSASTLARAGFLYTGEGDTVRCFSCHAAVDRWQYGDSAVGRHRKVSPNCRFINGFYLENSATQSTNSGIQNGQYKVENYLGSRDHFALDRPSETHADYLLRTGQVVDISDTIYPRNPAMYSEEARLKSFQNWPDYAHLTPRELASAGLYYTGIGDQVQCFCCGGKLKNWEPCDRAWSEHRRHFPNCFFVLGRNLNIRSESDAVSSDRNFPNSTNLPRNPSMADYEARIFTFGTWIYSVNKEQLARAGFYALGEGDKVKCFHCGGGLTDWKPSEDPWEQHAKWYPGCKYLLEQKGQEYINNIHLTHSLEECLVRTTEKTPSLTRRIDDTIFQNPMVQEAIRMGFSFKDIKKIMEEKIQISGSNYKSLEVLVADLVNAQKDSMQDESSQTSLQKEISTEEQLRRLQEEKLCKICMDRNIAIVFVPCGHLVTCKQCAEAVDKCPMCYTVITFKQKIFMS

| Structure (SMILES) | z-score [1] | z-score [2] | z-score [3] | z-score [4] | z-score [5] | z-score [6] | z-score [7] | z-score [8] | z-score [9] | z-score [10] | z-score [11] | z-score [12] | z-score [13] | composite z-score [14] | z-score [15] | z-score [16] | z-score [17] | z-score [18] | z-score [19] | composite z-score [20] |
| --- | --- | --- | --- | --- | --- | --- | --- | --- | --- | --- | --- | --- | --- | --- | --- | --- | --- | --- | --- | --- |
| Cc1ccc(S[C@]2(C(=O)NCCCN(C)C)CC(=O)N(Cc3ccccc3)[C@@H]2c2ccc(CO)cc2I)cc1 | 1.03 | 0.927 | 0.914 | -3.64 | -2.38 | 1.65 | -0.645 (inactive) | -0.643 | -0.822 | 0.0027 (inactive) | -0.896 | -4.78 (inactive) | -2.94 (inactive) | -1.38 (inactive) | -0.369 (inactive) | -1.03 (inactive) | -0.361 (inactive) | -0.554 (inactive) | -2.15 | -0.0848 |
| O=C(NCC(F)(F)F)[C@@H]1c2ccccc2C(=O)N(Cc2ccccc2Cl)[C@H]1c1ccc(CO)cc1 | 1.25 | -0.0448 | 0.343 | 0.189 | -0.317 | 1.48 | -0.198 (inactive) | -0.65 | 0.499 | 1.26 (inactive) | 0.519 | -0.331 (inactive) | 0.403 (inactive) | -0.731 (inactive) | 0.277 (inactive) | -0.562 (inactive) | 0.113 (inactive) | 0.183 (inactive) | 0.641 | 0.282 |
| O=C(N1CCCCC1)[C@@]1(CCS(=O)(=O)c2ccccc2)N=C(c2ccc(OCCCO)cc2)O[C@H]1c1ccccc1 | -1.35 | 1 | -1.12 | -2.25 | -3.55 | 2 | -0.751 (inactive) | -0.72 | -2.09 | -0.908 (inactive) | 0.233 | 0.0247 (inactive) | -2.91 (inactive) | 1.05 (inactive) | -1.01 (inactive) | 0.0929 (inactive) | 1.33 (inactive) | 0.561 (inactive) | -2.78 | 0.198 |
| C=C(CCCC)/C(=C/C[C@@H](OC(=O)c1ccncc1)c1ccc(CO)o1)c1cnc2ccccc2c1 | 1.18 | 0.282 | -0.284 | -2.48 | -1.18 | -0.526 | -0.586 (inactive) | -0.287 | 1 | -0.0271 (inactive) | -0.0346 | -1.95 (inactive) | 0.82 (inactive) | -7.54 (inactive) | 0.154 (inactive) | -0.27 (inactive) | 0.698 (inactive) | 0.29 (inactive) | 0.501 | 0.451 |
| CCCC=C(CCC)[C@@H](NC(=O)c1ccccc1)c1ccccc1 | -0.956 | -0.551 | 0.46 | -0.0621 | -0.246 | -3.04 | 0.177 (inactive) | -0.017 | -1.49 | 0.215 (inactive) | -0.232 | 0.752 (inactive) | -1.01 (inactive) | -0.421 (inactive) | 1.27 (inactive) | 0.0321 (inactive) | 0.164 (inactive) | 0.475 (inactive) | 0.0944 | 0.086 |
| CC(C)C[C@@H]1NC(=O)[C@H](CC(C)C)NC(=O)[C@@]23C(=O)N[C@@H](Cc4ccccc4)C2[C@H](C)[C@@]2(C)O[C@H]2C3/C=C/CC/C=C/CNC1=O (stereo not given in full) | -0.422 | 1.31 | -0.766 | -1.66 | -2.04 | 2.33 | -0.141 (inactive) | -0.366 | 0.19 | 1 (inactive) | -0.0096 | -0.737 (inactive) | 0.229 (inactive) | -0.744 (inactive) | 0.179 (inactive) | 0.569 (inactive) | 0.794 (inactive) | -0.103 (inactive) | 0.0441 | -0.02 |
| C=C(CCCC)C(=O)CC[C@@H](OC(C)=O)c1ccccc1OCCO | 0.509 | -0.0795 | -0.54 | -2.62 | -1.67 | -0.684 | 1.08 (inactive) | -0.76 | 0.93 | 0.288 (inactive) | -0.0263 | -12.5 (active) | 0.304 (inactive) | -2.71 (inactive) | 0.0022 (inactive) | 2.05 (inactive) | 0.662 (inactive) | 0.378 (inactive) | -0.277 | -0.193 |
| Cc1ccc(S[C@]2(C(=O)NC(C)C)CC(=O)N(C3Cc4ccccc4C3)[C@@H]2c2ccc(CO)cc2)cc1 | 0.0188 | 2.29 | 0.0794 | 0.549 | -1.02 | 0.0355 | -0.636 (inactive) | 0.758 | 0.643 | -0.0208 (inactive) | 0.0858 | -0.0445 (inactive) | 0.48 (inactive) | -0.335 (inactive) | 0.229 (inactive) | -0.792 (inactive) | -0.127 (inactive) | -0.768 (inactive) | 0.33 | 0.0181 |
| O=C1NC(=O)C2C1C=CC(C(O)C=Cc1ccc([N+](=O)[O-])cc1)N2Nc1ccccn1 (stereo not given) | 0.183 | -1.49 | 0.324 | -0.141 | -0.411 | -0.249 | -0.304 (inactive) | 0.412 | 0.423 | -0.355 (inactive) | -0.629 | -0.203 (inactive) | -0.373 (inactive) | 0.643 (inactive) | 1.23 (inactive) | 0.086 (inactive) | 0.195 (inactive) | -0.466 (inactive) | -0.742 | 0.289 |
